Compound activity deposited in PubChem BioAssay by National Center for Advancing Translational Sciences (NCATS).
TDP1 cell noCPT: qHTS for Inhibitors of human tyrosyl-DNA phosphodiesterase 1 (TDP1): qHTS in cells in absence of CPT | DT40 Tdp1-/- hTDP1 cells, no CPT, ATP luminescence, 48 h | Potency, µM (highest dose often 46.2 µM), hits mostly inhibitors | actives 15% (n = 420,000) | AID 686978, 2013; also: nearly all actives have a fitted effect of over 55% in size
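Seeded 400 DT40-hTDP1 cells/well (vehicle DMSO, no 20 nM CPT); pinned compounds; ≥48 hr at 37 °C; CellTiter-Glo luminescence as viability measure.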
D3 antag: D3 dopamine receptor (human) antagonism; D3R cells, DiscoveRx beta-arrestin luminescence, antagonist mode; stronger effect = lower value; max response, negative = inhibition, %; AID 652054; actives 2.5% (n = 360,000); in the data active = max response below about -50%; inconclusive = no clear call, values can overlap the other calls
Target sequence (P35462 whole entry, looked up): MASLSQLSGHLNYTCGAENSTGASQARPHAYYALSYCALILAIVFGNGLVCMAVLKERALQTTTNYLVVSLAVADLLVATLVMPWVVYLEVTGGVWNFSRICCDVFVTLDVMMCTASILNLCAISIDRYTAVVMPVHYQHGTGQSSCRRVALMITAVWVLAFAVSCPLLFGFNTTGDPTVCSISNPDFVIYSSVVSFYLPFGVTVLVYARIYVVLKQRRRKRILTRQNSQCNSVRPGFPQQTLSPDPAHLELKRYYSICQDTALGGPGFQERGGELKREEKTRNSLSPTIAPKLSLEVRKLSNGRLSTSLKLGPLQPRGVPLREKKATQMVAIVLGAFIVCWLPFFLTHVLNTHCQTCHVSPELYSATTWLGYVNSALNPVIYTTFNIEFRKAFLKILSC
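Cells expressing the human receptor were seeded at 1500 cells/well, incubated overnight at 37 degrees C in 5% CO2, then exposed to library compounds with dopamine controls for 90 minutes at 37 degrees C before luminescent detection.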
IL1B secr inh: inflammasome signaling inhibition, IL-1 beta readout; THP-1 LPS/ATP IL-1B secretion, AlphaLISA, 16 h; stronger effect = lower value; activity change, % at 57.5 µM; actives 4.7% (n = 360,000); in the data active = activity change below about -50%; inconclusive = mostly about -30% to -49%
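Secreted IL-1B measured by AlphaLISA bead assay after 16 h compound exposure of THP-1 cells; compounds (final up to 57.5 uM) added 1 h before LPS (250 ng/mL) and ATP (1.25 mM) stimulation; lower signal means less secretion.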
ClpP mod: qHTS Assay for Activators of ClpP. ATP-dependent Clp protease proteolytic subunit (Bacillus subtilis (strain 168)), P80244. purified B. subtilis ClpP, FRET peptide cleavage, 20 min. Potency, µM (series often up to 57.5 µM). actives 1.9% (n = 340,000). AID 651965, 2013; active = well fitted falling curve with a large enough effect; inconclusive = small, poorly fitted or top-dose-only effect; inactive = no such curve, though single readings can be large or run the other way; also: the source files actives as falling curves though it sought activators and does not explain the sign; nearly all actives have a fitted effect of over 65% in size
Target sequence (P80244 whole entry, looked up): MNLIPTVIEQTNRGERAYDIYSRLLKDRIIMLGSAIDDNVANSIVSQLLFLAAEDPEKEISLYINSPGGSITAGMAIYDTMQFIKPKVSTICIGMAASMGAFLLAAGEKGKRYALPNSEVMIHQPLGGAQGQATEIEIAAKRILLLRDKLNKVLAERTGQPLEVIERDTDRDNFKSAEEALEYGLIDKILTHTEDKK
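Purified B. subtilis ClpP, 10 microg/mL final in Tris/HCl pH8 with KCl, BSA, glycerol and Tween-20, cleaved an Abz/nitrotyrosine-quenched decapeptide. Fluorescence (ex 320, em 430) was read at 0 and 20 min at room temperature. Delta was normalized to 5.8 microM ADEP and DMSO/no-enzyme controls.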
D3 ag: agonists of human D3 dopamine receptor; D3R DiscoveRx beta-arrestin cells, luminescence, 90 min; max activation, %; actives 0.58% (n = 410,000); AID 652048; in the data active = max activation above about 30%
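Cells at 1500/well, incubated overnight, then treated with pinned compounds (dopamine as control) for 90 min at 37 degrees C. DiscoveRx reagent added for 30 - 60 minutes at room temperature; luminescence read.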
DT40 TDP1 CPT: DT40-hTDP1 cell growth loss with CPT | Potency, µM (top dose mostly 46.2 µM), actives largely listed as inhibitors | chicken DT40 Tdp1-/-;hTDP1 cells + 20 nM CPT, ATP luminescence, 48 h | actives 12% (n = 420,000); also: nearly all actives have a fitted effect of over 55% in size
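Cell growth measured by CellTiter-Glo luminescence after a minimum 48 h, 37 C compound exposure with 20 nM CPT in Tdp1-knockout DT40 cells stably expressing hTDP1, seeded 400/well; qHTS titration format.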
A number is an active result; – = inactive; ? = inconclusive; · = no result given; [ ] = remark or other dose. This is a sample that favours compounds with a hit; in the whole collection about 21% have one here. Unless noted, calls follow the shape of the dose curve; as a rule, active = well fitted inhibition curve with a large enough effect; inconclusive = small, poorly fitted or top-dose-only effect; inactive = flat fitted curve, though single readings scatter.

SMILES	TDP1 cell noCPT	D3 antag	IL1B secr inh	ClpP mod	D3 ag	DT40 TDP1 CPT
Cc1ccc(Cl)cc1N1CCN(C(=O)COc2cc(=O)n(C)c3ccccc23)CC1	23µM	·	·	–	–	?
COC(=O)c1ccc(COc2ccc3c(C)c(C)c(=O)oc3c2)o1	–	–	–	2.8µM	–	–
O=C(NC(=S)Nc1ccc2[nH]c(=O)[nH]c2c1)c1cccc(F)c1	–	–	–	–	–	–
N#CCOC(=O)C1CCN(S(=O)(=O)c2ccc3c(c2)OCCO3)CC1	–	–	–	–	–	–
O=C(C1CCN(c2nnc(-n3cccc3)s2)CC1)N1CCN(Cc2ccc3c(c2)OCO3)CC1	15µM	–	–	–	–	?
COc1ccc(OC)c(NC(=O)Nc2nc(C(N)c3ccccc3Cl)cs2)c1 (configuration not stated)	?	–	-51.2	–	–	?
C=C1C=C(C(F)F)n2ncc(C(=O)N3CCc4ccccc4C3)c2N1	?	·	·	–	·	?
COc1ccc(C(=O)Cn2nnc(-c3ccccc3NC(=O)C3CCCCC3)n2)cc1	?	–	–	–	–	23µM
CCCCn1c(C2CC(=O)N(c3ccc(OCC)cc3)C2)nc2ccccc21 (configuration not stated)	?	·	·	–	–	21µM
CCC(C)c1ccc(C(CC)NC(=O)C2CCCO2)cc1 (configuration not stated)	?	–	–	–	–	23µM
Cc1cccc(C(=O)Nc2ccc(-c3nc4ccccc4s3)cc2Cl)c1	?	·	·	25µM	–	?
COc1ccc(C(=O)NCc2ccc3c(c2)CCN3C(=O)c2ccc(Cl)cc2)c(OC)c1	18µM	·	·	–	–	18µM
CCC(C)N(C)Cc1cccc(C2(O)CCN(S(=O)(=O)c3ccc(F)c(C)c3)CC2)c1 (configuration not stated)	18µM	–	–	–	–	18µM
CCOC(=O)c1nc(N/N=C/c2ccccc2)sc1Br	?	–	?	·	–	–
O=C(NCc1ccccn1)c1cccc(S(=O)(=O)N2CCc3ccccc32)c1	?	–	–	–	–	?
CCOc1ccc(N(CCC#N)S(=O)(=O)c2ccc(OC)cc2)cc1	?	–	–	–	–	?
O=C(COCc1ccccc1)N[C@@H]1c2ccccc2CC[C@@H]1OCc1ccccc1	?	–	-51	–	–	?
COc1cc(/C=N/NC(=O)c2nc(-c3ccccc3)n(-c3ccccc3)n2)ccc1O	–	–	–	–	–	–
CCCn1c(CCC(=O)Nc2ccc(C)c(Cl)c2)nc2cccnc21	?	·	·	–	–	?
COC(=O)c1ccccc1NC(=O)C1CC=CCC1C(=O)O (configuration not stated)	?	–	–	22µM	–	–
CCc1nn(CC(=O)NCCN(CC(C)C)CC(C)C)c(=O)c2cc3sc(C)cc3n12	20.6µM	·	·	–	–	14.6µM
Cc1cccc(OCc2nc(C#N)c(N3CC(C)CC(C)C3)o2)c1 (configuration not stated)	?	–	–	–	–	6.5µM
O=C1CC(c2nc3ccccc3n2CCC2CCCCC2)CN1c1ccccc1Cl (configuration not stated)	?	·	·	–	–	–
CCn1c(CN2CCOCC2)nc2cc(NC(=O)c3cccc([N+](=O)[O-])c3)ccc21	–	·	·	–	–	?
COc1cc(NC(=O)C2=C(N3CCOCC3)/C(=C\c3ccc(Cl)cc3Cl)CC2)cc(OC)c1OC	16µM	–	–	–	–	13µM
SMILES	TDP1 cell noCPT	D3 antag	IL1B secr inh	ClpP mod	D3 ag	DT40 TDP1 CPT
CC(C)(C)NS(=O)(=O)c1ccc(/C=C/C(=O)O)cc1	–	–	–	–	–	–
COC(=O)C1=C(C)NC(=S)NC1c1ccc(-c2cccc(Cl)c2)o1 (configuration not stated)	–	–	–	–	–	–
O=C(/C=C/c1ccccc1)NC(=S)N1CCSCC1	–	–	–	·	–	–
Cc1ccc(-c2csc3ncnc(SCC(N)=O)c23)cc1	?	–	?	·	–	?
CC(=O)N1N=C(c2cccc([N+](=O)[O-])c2)OC1c1ccc(Cl)cc1Cl (configuration not stated)	?	?	-52	–	–	–
O=C1/C(=C\c2cccnc2)Sc2ccccc21	21µM	–	–	–	–	?
COc1ccccc1/C=N/NC(=O)c1cccc(NC(=O)c2ccccc2Cl)c1	–	–	–	·	–	–
CC1CCC(C(C)C)[C@H](O)C1 (some centres not stated)	–	·	·	·	·	?
CCOC(=O)C1(CCOC)CCN(Cc2ccccc2-c2ccco2)CC1	?	–	–	·	–	?
Cc1ccc2cccc(NC(=S)NC(=O)c3ccccc3)c2n1	?	–	–	–	–	18µM
CCOC(=O)c1cc(C)sc1NC(=S)Nc1ccccc1	–	–	–	–	–	–
Cc1nc2ccc(C(=O)N3c4ccccc4N=C(c4ccc5c(c4)OCO5)C3C(=O)NCc3ccccc3)cc2[nH]1 (configuration not stated)	1.64µM	–	–	–	–	2.06µM
C=CCn1c(=O)c(C(=O)NCc2ccc(Cl)cc2)c(O)c2ccccc21	23µM	–	–	?	–	?
CC(=O)Nc1ccc(C)cc1-c1nc2ccccc2n(Cc2cccc(Br)c2)c1=O	–	·	·	–	–	–
Cc1cc(C(=O)CSc2nc3ccccc3[nH]2)c(C)n1CC1CCCO1 (configuration not stated)	5.17µM	–	–	–	–	7.31µM
CC(C)C(=O)Nc1ccc(-c2nc3cccnc3o2)cc1	–	–	–	–	–	–
O=C1[C@H]2[C@@H](c3ccc(F)cc3)N3C(=O)N(c4cccc(Br)c4)C(=O)[C@@]3(Cc3ccccc3)[C@H]2C(=O)N1C1CCCCC1	–	–	–	–	–	–
COC(=O)c1cccc(Nc2cc(C)nc(-c3ccccc3O)n2)c1	16µM	–	–	–	–	?
O=C(O)CN1C(=O)S/C(=C\c2cccnc2)C1=O	–	–	–	–	–	–
Nc1c(C(=O)Nc2ccc(Br)cc2)sc2nc(-c3ccco3)ccc12	15µM	–	–	–	–	?
O=C(Nc1ccc(Cl)cc1C(=O)Nc1ccc(Br)cn1)c1ccco1	?	–	–	?	–	?
